Results reported in PubChem BioAssay AID1628 (Sanford-Burnham Center for Chemical Genomics, 2009).
In all, about 190,000 compounds went through this assay and about 930 (0.49%) were called active. This is one part of the list. Measured potencies and affinities stand elsewhere. Values without a mark were called inactive.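 Rule for the calls: active = z-score of insulin promoter reporter brightness in nuclei below -3 at 5 µM, with at least 500 cells counted; inconclusive = wells with under 500 cells, flagged as toxic or sparse; inactive = the rest.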

Test: decrease of insulin promoter-GFP reporter – imaging, high-content screening, mouse beta cells (AID 1628)
Settings: MIN6 insulin promoter GFP reporter, at 5 µM, hits give low values

Q: For `Cc1ccc(S(=O)(=O)C(C#N)c2nc3ccccc3nc2N2CCC(C)CC2)cc1` (stereo not given), which z-score is on record?
A: 3.75

Q: For `CC(Cc1c[nH]c2ccccc12)C(=O)O` (stereo not given), which z-score is on record?
A: 0

Q: For `NC(=O)c1cc2ccc(O)cc2oc1=NCc1ccccc1`, which z-score is on record?
A: 6.96

Q: For `CN(C)N(C)C(=O)C(O)(c1ccccc1)c1ccccc1`, which z-score is on record?
A: -3.03 (active)

Q: With `CC1CCN(S(=O)(=O)c2ccc3c(c2)c(=O)c(C(=O)N2CCCCC2)cn3C)CC1` as the compound, how does the z-score read?
A: 4.9

Q: Which z-score does the source give for `c1ccc(CCNc2c3c(nc4ncnn24)CCC3)cc1` here?
A: -3.18 (active)

Q: For `Nc1c(C(=O)N/N=C/c2cccnc2)oc2nc(-c3ccco3)cc(-c3ccco3)c12`, which z-score is on record?
A: 5.39

Q: With `COc1cccc(/C=N/NC(=O)CCn2cnc3ccccc32)c1` as the compound, how does the z-score read?
A: 3.74

Q: Which z-score does the source give for `CCCN1C=CC(=C/C=C(\C#N)C(=O)OCC)C=C1` here?
A: 3.98

Q: Which z-score does the source give for `COc1ccc(Nc2c(-c3ccco3)nc3ccc(C)cn23)cc1` here?
A: 5.18

Q: For `CC(C)CCNC(=S)Nc1ccc([N+](=O)[O-])cc1`, which z-score is on record?
A: -5.03 (active)

Q: For `CC(C)(C)NC(=S)N/N=C\c1ccc(-c2ccc([N+](=O)[O-])cc2)o1`, which z-score is on record?
A: 14.4

Q: Which z-score does the source give for `FC(F)C(F)(F)C1=CC(c2ccccc2)=NCCN1` here?
A: -3.16 (active)

Q: With `COC(=O)c1ccc(NC(=O)Nc2ccc(F)cc2)cc1` as the compound, how does the z-score read?
A: -3.46 (active)

Q: For `N=c1c2c(n(Cc3ccc(F)cc3)c3c1CCC3)CCC2`, which z-score is on record?
A: -5.9 (active)

Q: With `Nc1cccc2c1C(=O)N(C(=O)c1cccc(S(=O)(=O)N3CCCC3)c1)C2=O` as the compound, how does the z-score read?
A: 3.15

Q: Which z-score does the source give for `Cc1ccc(-n2c3c(c(=O)[nH]c2=O)C(C(F)(F)F)(C(F)(F)F)NC(=O)N3)cc1` here?
A: 3.01

Q: For `Cc1nn(Cc2ccccc2Cl)c2sc(C(=O)NCCCn3ccnc3)cc12`, which z-score is on record?
A: -4.53 (active)

Q: Which z-score does the source give for `Oc1ccc(Cl)cc1C1=Nc2ccccc2N=C(c2ccco2)C1` here?
A: 4.34

Q: For `O=c1oc2c(CN3CCCCC3)c(O)ccc2cc1-c1nc2ccccc2[nH]1`, which z-score is on record?
A: 3.57

Q: For `COc1ccc2nc(SCC(=O)Nc3ccc(S(=O)(=O)N4CCCC4)cc3)c(C#N)cc2c1`, which z-score is on record?
A: 3.47

Q: For `O=C(Nc1ccc(Cl)cn1)c1ccc([N+](=O)[O-])o1`, which z-score is on record?
A: -3.08 (active)

Q: For `CCOc1cc(C)c(S(=O)(=O)Nc2ccc3cn[nH]c3c2)cc1C`, which z-score is on record?
A: 4.24

Q: For `CSc1c(C#N)c(N)nc2sc(C(=O)c3ccc(Cl)c(Cl)c3)c(N)c12`, which z-score is on record?
A: 5.56

Q: For `COCCNC(=O)/C(=C/c1ccccc1Cl)c1ccccc1`, which z-score is on record?
A: -5.46 (active)

Q: Which z-score does the source give for `Cc1cccc(NC(=S)NNC(=O)c2csc(C(C)C)c2)c1` here?
A: 1.31

Q: For `CCCCCn1nc(-c2ccccc2)c2nc3ccccc3nc21`, which z-score is on record?
A: 4.99

Q: Which z-score does the source give for `O=C(/C=C/c1ccccc1)NCC(=O)N/N=C/c1ccccc1[N+](=O)[O-]` here?
A: 3.03

Q: With `COc1ccc(/C=C(\C#N)C(=O)OCC(=O)Nc2c(C)cccc2C(C)C)cc1` as the compound, how does the z-score read?
A: 3.36

Q: With `CCOc1ccccc1N=C1NC(=O)CS1` as the compound, how does the z-score read?
A: -6.97 (active)

Q: For `Cc1ccn2cc(-c3ccc(S(=O)(=O)N4CCOCC4)cc3)nc2c1`, which z-score is on record?
A: -0.88

Q: For `COc1ccc(N(C)S(=O)(=O)c2cccc(C(=O)Nc3nc4ccccc4[nH]3)c2)cc1`, which z-score is on record?
A: -3.07 (active)

Q: With `Cc1ccc2[nH]c(-c3ccccc3)c(CN(C)C)c(=O)c2c1` as the compound, how does the z-score read?
A: 4.17

Q: For `CCCCSc1ncc(C(=O)OCC)c(N)n1`, which z-score is on record?
A: 2.51

Q: Which z-score does the source give for `Cc1ccc(NS(=O)(=O)c2cc(C(=O)O)ccc2Cl)c(C)c1` here?
A: 1.63

Q: With `CN(C)C(=O)C1C2NC(=S)N(c3cccc(Cl)c3)C1(C)Oc1ccc(Cl)cc12` (stereo not given) as the compound, how does the z-score read?
A: 3.51

Q: With `CCC(C)(C)C1CCc2c(sc(NC(=O)c3cccs3)c2C(N)=O)C1` (stereo not given) as the compound, how does the z-score read?
A: -3.17 (active)

Q: Which z-score does the source give for `Cc1ccc2nc(/C(C#N)=C\c3ccc(N4CCOCC4)o3)[nH]c2c1` here?
A: 15.9

Q: With `CC(=O)Oc1ccc2c(c1)Oc1cc(OC(C)=O)ccc1C21OC(=O)c2ccccc21` as the compound, how does the z-score read?
A: 15.3

Q: For `COCCN(CCOC)Cc1cc(=O)oc2cc3c(cc12)CCC3`, which z-score is on record?
A: 3.14

Q: With `COc1ccc(NC(=S)N(CCCN2CCOCC2)C(C)c2cc3cccc(OC)c3o2)cc1` (stereo not given) as the compound, how does the z-score read?
A: 2.54

Q: With `CC(C)(C)NC(=O)/C=C/c1ccc(C(F)(F)F)cc1` as the compound, how does the z-score read?
A: -3.15 (active)

Q: Which z-score does the source give for `c1ccc(Cn2nnnc2C(c2ccccc2)N2CCN(c3nc4ccccc4s3)CC2)cc1` (stereo not given) here?
A: -3.45 (active)

Q: With `Cc1[nH]c2ccccc2c1Cc1nnc(SCC(N)=O)o1` as the compound, how does the z-score read?
A: 4.82

Q: With `C=CCNC(=O)c1c2c(nc3ccccc13)-c1ccccc1CC2` as the compound, how does the z-score read?
A: 4.54

Q: Which z-score does the source give for `N#C/C(=C/c1ccc(N2CCCCC2)o1)C(=O)Nc1ccc(Cl)cc1` here?
A: 17.2

Q: With `Cc1ccc(Nc2nc(N3CCOCC3)c3ccccc3n2)cc1` as the compound, how does the z-score read?
A: -3.61 (active)

Q: Which z-score does the source give for `CCCS(=O)(=O)N1CCC(C(=O)NCCC(C)C)CC1` here?
A: 3.11

Q: With `COc1cc(N2CCCC2)c(OC)cc1/C=C1/NC(=S)NC1=O` as the compound, how does the z-score read?
A: 17.8

Q: Which z-score does the source give for `OC(CNCC1CCCO1)COc1ccc(OCC(O)CNCC2CCCO2)cc1` (stereo not given) here?
A: 1.04

Q: For `Cc1nc(Cl)c2c(n1)NC1=C(O2)C(=O)CCC1`, which z-score is on record?
A: -4.1 (active)

Q: For `CCOc1ccc(NC2=NCC(=O)N2Cc2cccs2)cc1`, which z-score is on record?
A: 4.8

Q: For `Cc1nn(C)c(C)c1CNC(=O)c1nn2c(c1Cl)NC(c1cccs1)CC2C(F)(F)F` (stereo not given), which z-score is on record?
A: -4.07 (active)

Q: With `CC(=O)c1ccc2cccc3c2c1N=CN3C` as the compound, how does the z-score read?
A: 3.38

Q: For `CCCOC(=O)C1=C(C)NC2=C(C(=O)CCC2)C1c1cccc(OC)c1OC` (stereo not given), which z-score is on record?
A: -0.62

Q: Which z-score does the source give for `CCCCN1C(=O)/C(=C/C=C2\N(C)c3ccccc3C2(C)C)SC1=S` here?
A: 10.9

Q: Which z-score does the source give for `C=CCn1c(SCC(=O)Nc2cc3oc4ccccc4c3cc2OC)nnc1-c1cnccn1` here?
A: -3.06 (active)

Q: For `CCc1nnc(NC(=O)CCC(=O)NCc2ccccc2OC)s1`, which z-score is on record?
A: 4.05

Q: Which z-score does the source give for `CCOC(=O)c1c(C)c(C(=O)NC2CCCCC2)c(C)n1CC` here?
A: -3.91 (active)

Q: For `CCc1nnc(NC(=O)CSc2ccc(-c3cccs3)nn2)s1`, which z-score is on record?
A: 1.38

Q: For `Cc1ccccc1N1C(=O)CC(c2c[nH]c3ccccc23)C1=O` (stereo not given), which z-score is on record?
A: 3.5

Q: With `Cc1ccc(C2(C(F)(F)F)N=C3Sc4cc(C)ccc4N3C(=O)N2)cc1` (stereo not given) as the compound, how does the z-score read?
A: 3.48

Q: For `CCOc1ccc(NC(=S)N2CCC(N(C)CC3CCCO3)CC2)cc1` (stereo not given), which z-score is on record?
A: 3.59

Q: Which z-score does the source give for `CCOc1ccc(NC(=O)Cn2c(=O)oc3ccccc32)cc1` here?
A: 3.64

Q: Which z-score does the source give for `Oc1ccc(/C=N/Nc2ccnc3cc(Cl)ccc23)c(O)c1` here?
A: 5.11

Q: Which z-score does the source give for `CCN(CC)c1ccc2cc(-c3nc(-c4ccc(OC)cc4)cs3)c(=O)oc2c1` here?
A: 17

Q: Which z-score does the source give for `C/C(=N\NC(=O)c1cc(-c2ccccn2)nc2ccccc12)c1cccc([N+](=O)[O-])c1` here?
A: 4.2

Q: Which z-score does the source give for `CC1=NN(c2ccccc2)C(=O)C1/C=C1\NC(=S)NC1=O` (stereo not given) here?
A: 3.53

Q: With `Cn1c(-c2ccc3c(c2)OCO3)cc(=O)c2ccccc21` as the compound, how does the z-score read?
A: -0.67

Q: With `N#Cc1c(C(F)(F)F)cc(-c2ccccc2)nc1SCc1nc(N)nc(N2CCOCC2)n1` as the compound, how does the z-score read?
A: 15.4

Q: With `CNC(=O)c1ccc(-c2sc3nc(N4CCOCC4)c4c(c3c2N)CC(C)(C)OC4)o1` as the compound, how does the z-score read?
A: 3.23

Q: Which z-score does the source give for `C1=C(c2ccccc2)Nc2nnnn2C1` here?
A: 3.1

Q: For `CCOc1ccc(NC(=O)NC2CC(=O)N(c3ccc(OC)cc3)C2)cc1` (stereo not given), which z-score is on record?
A: 2.29

Q: With `CCN(CC)CC(O)COc1ccc2c(c1)c(C(C)=O)c(C)n2-c1ccccc1` (stereo not given) as the compound, how does the z-score read?
A: -3.02 (active)

Q: Which z-score does the source give for `Cc1cc(SCC(=O)N2CCCC2)nc2ccccc12` here?
A: -0.89

Q: For `CCOC(=O)N1CCC(N2CCN(S(=O)(=O)c3ccc4ccccc4c3)CC2)CC1`, which z-score is on record?
A: -4.2 (active)

Q: With `O=C(CC(=O)Nc1ccccn1)Nc1ccccn1` as the compound, how does the z-score read?
A: -0.03

Q: For `Cc1ccc(CNc2ccc3c(c2)OCO3)cc1`, which z-score is on record?
A: 5.54

Q: With `O=C1c2ccccc2-n2c1nc1ccccc1c2=O` as the compound, how does the z-score read?
A: -2.2

Q: Which z-score does the source give for `NCCCC[C@@H]1NC(=O)[C@H](CCC(=O)O)NC(=O)c2cc([N+](=O)[O-])cc(I)c2NCC[C@@H](C(N)=O)NC1=O` here?
A: -4.01 (active)

Q: For `CN(C)C(=S)N=Nc1[nH]c2ccccc2c1O`, which z-score is on record?
A: -5.59 (active)

Q: For `c1cc2c3c(cccc3c1)NC1(CCCCCC1)N2`, which z-score is on record?
A: -4.13 (active)

Q: Which z-score does the source give for `Cc1[nH]ccc(=O)c1OCc1c(Cl)cccc1Cl` here?
A: -6.12 (active)

Q: Which z-score does the source give for `N#C/C(=C\c1ccc(N2CCOCC2)o1)c1nc2ccccc2[nH]1` here?
A: 8.22

Q: For `COc1cc2c(cc1OC)C(C)=NCC2`, which z-score is on record?
A: 0.45

Q: With `O=C1/C(=N\S(=O)(=O)c2cccs2)C([n+]2cccc(Cc3ccccc3)c2)=C([O-])c2ccccc21` as the compound, how does the z-score read?
A: 6.82

Q: With `COc1ccc(-n2c(C)cc(C(=O)CSc3nn4c(=O)c(C(C)(C)C)nnc4s3)c2C)cc1` as the compound, how does the z-score read?
A: -4.21 (active)

Q: With `COC(=O)c1cnn2c(C(F)(F)F)cc(-c3ccc(F)cc3)nc12` as the compound, how does the z-score read?
A: 4.23

Q: For `S=c1[nH]c2ccc(Cl)cc2[nH]1`, which z-score is on record?
A: 1.33

Q: Which z-score does the source give for `COCCN1CN(S(=O)(=O)c2ccccc2)c2nc3ccccc3nc21` here?
A: 3.14

Q: Which z-score does the source give for `CC1(C)NC(=O)N(CCCCOc2ccc3c(c2)CCC3)C1=O` here?
A: -1.15

Q: For `c1cncc(-c2nc(NCc3ccco3)c3ccccc3n2)c1`, which z-score is on record?
A: -3.11 (active)

Q: Which z-score does the source give for `CCOc1ccccc1NC(=O)C1CCN(S(=O)(=O)c2ccc(OC)c(OC)c2)CC1` here?
A: 0.9

Q: Which z-score does the source give for `O=C1c2cccc3c(O)ccc(c23)C(=O)N1Cc1ccccc1` here?
A: 5.05

Q: With `CCCCNc1ccc2c3c(cccc13)C(=O)N(CCCC)C2=O` as the compound, how does the z-score read?
A: 17.1
